Reference: PubChem BioAssay AID651820 (National Center for Advancing Translational Sciences (NCATS), 2012)
In all, about 340,000 compounds went through this assay and about 12,000 (3.5%) were called active. Inconclusive results (about 18%) are left out. What follows is part of a selection rich in actives, with near analogues and random picks from the rest. Unmarked numbers belong to inactive results. Calls come from the whole dose curve; as a rule, active = well fitted inhibition curve with a large enough effect; inconclusive = small, poorly fitted or top-dose-only effect, or another doubt; inactive = no such curve, though single readings can be large or run the other way.

Experiment: qHTS Assay for Inhibitors of Hepatitis C Virus (HCV)
Conditions: Huh7.5.1 HCVcc-Cre infection, luciferase reporter, 44 h; series mostly up to 41.8 µM; activity change, negative = inhibition: at the top concentration
Text: Hepatitis C virus (HCV) infects about 200 million people in the world. Many infected people progress to chronic liver disease including cirrhosis with a risk of developing liver cancer. To date, there is no effective vaccine for hepatitis C. Current therapy based on interferon is only effective in about half of the patients and is associated with significant adverse effects. The fraction of people with HCV who can complete a successful treatment is estimated to be no more than 10 percent. Recent development of direct-acting antivirals against HCV, such as protease and polymerase inhibitors, is promising but still requires combination with peginterferon and ribavirin for maximal efficacy. In addition, these agents are associated with high rate of resistance and many have significant side effects. Due to the lack of a culture system for infectious HCV, the search for new HCV drugs has been greatly hampered. […] High-throughput screening (HTS) with an infectious HCV system would cover the complete spectrum of potentially druggable targets in all stages of HCV lifecycle, and would have more biological relevance than other cell-based assays. Moreover, targeting several key processes in the viral life cycle may not only increase antiviral efficacy; more importantly, it may also reduce the capacity of the virus to develop resistance to the compound. The goal of this project is to identify novel HCV inhibitors as new therapies for hepatitis C, using a highly sensitive and specific assay platform which is based on a HCV infectious cell culture system established in the laboratory and adapted for high-throughput HCV drug screen. NIH Chemical Genomics Center [NCGC] NIH Molecular Libraries Probe Centers Network [MLPCN] MLPCN Grant: MH095511 Assay Submitter (PI): Jake Liang, NIDDK
The assay will start with plating 1,000 cells/well in 3 µL volume and culture for 4 h. Then 23 nL of compounds from the library collection will be added to each well, followed by adding 2.5 µL of HCVcc-Cre virus (~ 0.5 moi) and further cultured for 44 h before the luciferase assay. A volume of 4.5 µL luciferase substrates will be added to each well and the plates will be incubated at room temperature for 15 min. and then read for 15 sec. for the luciferase activity
% is set by controls: 0 for no effect and ±100 for the full control effect.

| SMILES | activity change, negative = inhibition [%] | Potency |
| --- | --- | --- |
| O=[N+]([O-])c1ccc(C=NN=Cc2ccc([N+](=O)[O-])cc2)cc1 | 3 | – |
| COc1ccccc1/C=C/C(=O)OCC(=O)NC1CCCCCC1 | -4.31 | – |
| Cc1noc(C)c1NC(=O)Nc1cccc2c1O[C@H](CN(C)S(=O)(=O)c1c(C)noc1C)[C@@H](C)CN([C@H](C)CO)C2=O | 2.45 | – |
| O=C(CSc1nc(-c2ccco2)cc(C(F)(F)F)n1)N1CCc2ccccc2C1 | – | 11.2 µM (active) |
| C=CCn1c(=N)n(CC(O)COc2ccc(OC)cc2)c2ccccc21 (stereo not given) | – | 5.62 µM (active) |
| CCN(CC)CCNC(=O)c1ccc(NS(=O)(=O)c2ccc3c(c2)OCCO3)cc1 | 9.4 | – |
| Nc1cccnc1Sc1ccccc1 | 19.3 | – |
| O=C(c1cc(-c2ccc(F)cc2)on1)N1CCN(c2ccc(F)cc2)CC1 | -27 | – |
| CCC(=O)N1CCc2cc(Br)c(S(=O)(=O)NCCN3CCCCC3CC)cc21 (stereo not given) | 0.826 | – |
| Cc1ccc(C)c(NC(=O)COC(=O)CSc2ccccc2)c1 | -8.78 | – |
| c1ccc(C(=NNc2nc3ccccc3s2)c2ccccn2)cc1 | – | 1.58 µM (active) |
| Cc1ccc(C(=O)OCC(=O)N2CC(C)CC(C)C2)cc1S(=O)(=O)N1CCCCC1 (stereo not given) | -4.66 | – |
| CO[C@@H]1[C@@H](OC(N)=O)[C@@H](O)C(Oc2ccc3c(O)c(NC(=O)c4ccc(O)c(CC=C(C)C)c4)c(=O)oc3c2C)OC1(C)C (stereo not given in full) | -10.4 | – |
| CCOC(=O)c1ccc(NC(=O)CS(=O)(=O)c2cn(CC)c3ccccc23)cc1 | – | 14.1 µM (active) |
| CC(=O)N1c2ccc(S(=O)(=O)N3CCCC(C(=O)Nc4cccc(F)c4)C3)cc2CC1C (stereo not given) | – | 11.2 µM (active) |
| O=C1C2C3C=CC(C3)C2C(=O)N1c1ncc([N+](=O)[O-])s1 (stereo not given) | 0.319 | – |
| COc1cccc(N(CC(=O)Nc2cccc(N(C)S(C)(=O)=O)c2)S(C)(=O)=O)c1 | -10.5 | – |
| O=C(COC(=O)/C=C/c1cccc(Cl)c1)NCc1cccs1 | 17.5 | – |
| CC(=NNC(=O)c1ccc2nc[nH]c2c1)c1ccc(Br)cc1 | -2.36 | – |
| COc1ccc(C2=NN(C(=O)CSc3nnnn3C)C(c3ccco3)C2)cc1 (stereo not given) | 0.807 | – |
| Cc1ccc(Cl)c(OCC(=O)N(C)CC(=O)Nc2ccc(N3CCOCC3)cc2)c1 | -13.6 | – |
| COCCCn1c(SCc2cccc(OC)c2)nc2cc(OC)c(OC)cc2c1=N | – | 7.08 µM (active) |
| Cc1ccc(OCC(=O)Nc2ccccc2C(=O)NC2CC2)cc1 | -22 | – |
| CN(c1ccc(C(=O)N2CCc3ccccc3C2)cc1)S(C)(=O)=O | -3.55 | – |
| Cc1cccc(N2CC(C(=O)Nc3ccccc3N3CCCC3)CC2=O)c1C (stereo not given) | -0.701 | – |

| SMILES | activity change, negative = inhibition [%] | Potency |
| --- | --- | --- |
| Cc1csc(=O)n1CC(=O)Nc1ccc(S(C)(=O)=O)cc1 | 1.13 | – |
| Cn1c(-c2ccc(F)cc2)cnc1SCC(=O)NCc1ccco1 | 4.53 | – |
| Cc1ccc(NC(=O)COC(=O)CN2CCCCCC2=O)c(C)c1 | 4.62 | – |
| Cc1ccc(S(=O)(=O)NCCC(=O)NC2CCN(Cc3ccccc3)CC2)cc1 | -7.73 | – |
| CCCCNC(=O)C(C)N(CCN(C)C)C(=O)CCCCCN1C(=O)NC(c2ccc(Cl)cc2)C(C(=O)OCc2ccccc2)=C1C (stereo not given) | – | 11.2 µM (active) |
| O=C(O)c1ccc([N+](=O)[O-])cc1Sc1ccsc1 | 2.61 | – |
| COC(=O)C1=C(C)Nc2ncnn2C1c1cccnc1 (stereo not given) | 4.06 | – |
| Cc1ccc(NS(=O)(=O)c2ccc(C(=O)NCCCN3CCOCC3)cc2)cc1 | 7.11 | – |
| Cc1cc(C(=O)N/N=C\C(Br)=C\c2ccccc2)c(C)o1 | -28.1 | – |
| Cc1nn(-c2ccc([N+](=O)[O-])cc2)c(N)c1-c1ccccc1 | -16.2 | – |
| Cc1c(-c2ccccc2)nc(N)c(C#N)c1-c1cccs1 | 17.7 | – |
| O=C(Nc1ccc2c(c1)C(=O)OC2)Nc1cccc2ccccc12 | 1.88 | – |
| Cc1cccc(N2CCN(C(=O)c3cnn4c(C(F)F)cc(-c5ccccc5)nc34)CC2)c1C | 18.3 | – |
| Cc1ccc(C)c(N2CCN(C(=O)CCCCCn3c(=S)[nH]c4ccc(N5CCOCC5)cc4c3=O)CC2)c1 | – | 2.82 µM (active) |
| O=C(Nc1ccc2nc3n(c(=O)c2c1)CCCC3)c1ccc(Cl)nc1 | -17.7 | – |
| OC(COc1ccccc1)CN1CCN(c2cccc(Cl)c2)CC1 (stereo not given) | 13.3 | – |
| CCOC(=O)C1CCCN(C(=O)CSc2nnc3nc(C)cc(C)n23)C1 (stereo not given) | -5.06 | – |
| COc1ccccc1NC1=NC2(CCCC2)N=C(N)N1 | 8.21 | – |
| CC1CCN(c2c(NCc3ccc(C(=O)NCc4ccccc4)cc3)c(=O)c2=O)CC1 | -9.89 | – |
| CCCc1nnc(SCC(=O)Nc2ccc(C(=O)OCC)cc2)o1 | 10.9 | – |
| O=C(CSC1=NS(=O)(=O)c2cc(F)ccc2N1)Nc1ccccc1F | 0.897 | – |
| Cc1occc1-c1nnc(SCC(=O)NC2(C#N)CCCC2)n1C | 12 | – |
| CN(CC(=O)O)C(=O)c1ccccc1 | -4.81 | – |
| COc1ccc2nc(NC(=O)c3ccc(Br)s3)sc2c1 | -20.9 | – |
| N#Cc1cc([N+](=O)[O-])ccc1NC(=O)COC(=O)c1cnccn1 | 10.2 | – |
